The campaign covered roughly 200,000 compounds. About 18,000 (9%) were called active. This excerpt belongs to a sample that is enriched for actives. Values without a mark were called inactive. Cut-off read from the data, not from the text of the source: active = inhibition above about 50%; inactive = the rest.

The source of these data is PubChem BioAssay AID1063 (University of Pittsburgh Molecular Library Screening Center, 2008).

The assay is described as follows: antileishmanial activity against promastigotes – primary screen (AID 1063).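 Note: promastigotes grown with compound for 44 hours at 28 °C.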 The settings on record: Leishmania major promastigotes, resazurin fluorescence viability; at 10 µM; stronger effect = higher value. (In general: Resazurin is reduced to fluorescent resorufin, in cell work by metabolically active cells.)
As to `CCCC(=O)Nc1nnc(-c2ccccc2)o1`, the inhibition is -6.09%. Take `COCCNCCOCCOc1cccc(OC)c1`: the inhibition was 1.86%. Take `COCc1c(N)c(C)nc(Cl)c1C#N`: the inhibition was 3.91%. For `O=C1/C(=C/c2ccc3c(c2)OCO3)CCC/C1=C\c1ccc2c(c1)OCO2`, the inhibition is 39.8%. As for `Cn1cc(CN2CCCC(CO)C2)c(-c2ccc(Oc3ccccc3)cc2)n1` (stereo not drawn), the inhibition was 88.6% (active).

On to `O=C(NCC1CCCCC1)c1cc(S(=O)(=O)N2CCCCC2)ccc1N1CCOCC1`, for which the inhibition is 7.99%. Turning to `CCOC(=O)Cc1csc(SCc2cc(=O)oc3cc(O)ccc23)n1`, the inhibition was -10.2%.

With `COc1ccc(S(=O)(=O)N2CCOCC2)cc1C(=O)Nc1nc2ccccc2s1`, the inhibition is -3.71%.

Regarding `Cc1sc2ncnc(Sc3nc4ccccc4s3)c2c1C`, the inhibition is 7.91%. For the molecule `COC(=O)CSc1ncnc2c1cnn2-c1ccc(C)cc1C`, the inhibition is 2.35%. Regarding `COc1cc(C)c(C(C)C)cc1S(=O)(=O)n1ccnc1`, the inhibition was 97.8% (active). As to `O=C(NCc1nnc(SCC(=O)N2CCCc3ccccc32)o1)c1ccccc1F`, the inhibition is -5.95%.

As to `CCN(c1ccc2c(c1)OCO2)S(=O)(=O)c1cc(Br)cc2c1N(C(=O)C1CC1)CC2`, the inhibition is 57% (active). In the case of `Cn1nc(C(F)(F)F)c2cc(C(=O)N3CCOCC3)sc21`, the inhibition was -2.24%.

With `Cc1ccc(C(=O)NCCNC(=O)c2ccccc2)cc1`, the inhibition is 30.8%.

For the molecule `CCOc1ccc(S(=O)(=O)Nc2nccs2)cc1`, the inhibition was -5.45%.

`CN(C)CCCNC(=O)c1ccc2[nH]c3ccccc3c2c1`: the inhibition is 13%. In the case of `O=c1cnnc(Nc2ccccc2)[nH]1`, the inhibition is -6.97%. As to `CC(C(=O)O)n1cnc2sc3c(c2c1=O)CCCC3` (stereo not drawn), the inhibition was -4.65%. In the case of `Cc1ccc(C2CCN(C(=S)Nc3cccc(Cl)c3)C2)cc1` (stereo not drawn), the inhibition was 0.88%.

In the case of `CCOc1cc(/C=N/NC(=O)c2ccc(CSc3nncn3C)cc2)ccc1OCC(=O)N1CCOCC1`, the inhibition was -1.61%. Under `CC(=O)O[C@]1(C(C)=O)CC[C@H]2[C@@H]3C=C(C)C4=CC(=O)CC[C@]4(C)[C@H]3CC[C@@]21C` stands 69.8% (active). Under `CCOC(=O)C1=C(CC)Nc2ccccc2N=C1N` stands -8.37%; under `Cc1ccc(SCCC(=O)NC(C(C)C)C(C)C)cc1`, 59.5% (active). For `COc1cccc(-c2nn(-c3ccccc3)cc2/C=C(\C#N)C(=O)NCCCn2ccnc2)c1`, the inhibition is 100% (active). `CCn1c(/C=C/c2ccc([N+](=O)[O-])o2)nc2ccccc2c1=O`: the inhibition is 100% (active). `Cc1ccc(C)n1NC(=O)c1ccc([N+](=O)[O-])cc1`: the inhibition is -0.24%.

As for `Cn1c(=O)c2cc(S(=O)(=O)NCCC(=O)Nc3ccc(F)cc3F)ccc2n(C)c1=O`, the inhibition is 8.04%. As for `COc1ccc(NS(=O)(=O)c2cc(NC(=O)CC(=O)c3ccc([N+](=O)[O-])cc3)ccc2C)cc1`, the inhibition is 68.3% (active). Regarding `NNC(=O)c1cnn(-c2ccccc2)c1C(F)(F)F`, the inhibition is -1.35%.

As for `Cn1c(=O)c(=O)n(C)c2cc(S(=O)(=O)NCCc3ccccc3)ccc21`, the inhibition was 18.8%. With `COc1ccc(C)cc1-n1nnnc1SCc1nc2ccccc2c(=O)[nH]1`, the inhibition was 2.27%.

For `CCOC(=O)NC(=O)/C(C#N)=C\c1ccccc1`, the inhibition is -7%. Under `Cc1cccc(OCC(O)Cn2c(=N)n(CCN3CCOCC3)c3ccccc32)c1` (stereo not drawn) stands 10.1%; under `O=C(Nc1nc(-c2cccnc2)cs1)c1ccccc1F`, -2.37%; under `COc1ccnc(Oc2ccccc2)c1-c1ncn[nH]1`, -5.3%. As to `O=C(NCCN1CCOCC1)Nc1cccc(Cl)c1`, the inhibition was -0.08%. Regarding `CCc1ccc(CN(C)C(=O)CCc2nnc(-c3ccc(-c4ccccc4)cc3)o2)nc1`, the inhibition is 25.8%.

Turning to `COc1ccc(N2C(=O)/C(=C\c3ccco3)N=C2SCC(N)=O)cc1Cl`, the inhibition was 51.5% (active).

For the molecule `CCOc1ccc(NC(=S)N2CCC(N(C)CC3CCCO3)CC2)cc1` (stereo not drawn), the inhibition is 96.2% (active).

With `COc1cc2c(cc1OC)C(Nc1ccc(S(N)(=O)=O)cc1)=NC(C)(C)C2`, the inhibition is -2.7%. Consider `CC(=O)c1ccc(NC(=O)N[C@@H](Cc2ccccc2)C(=O)O)cc1`, for which the inhibition is -5.12%. On to `CC(C)C(=O)Nc1ccc(C(=O)NNC(=O)c2cccs2)cc1`, for which the inhibition is 66.2% (active). Then `CN1CCN(C(=O)N2c3ccccc3CCc3ccccc32)CC1`, with -0.1%. Then `CN1CCC(OC(=O)COc2ccc(Cl)cc2Cl)CC1`, with 1.67%; and `Cc1cc(C(=O)N/N=C/c2ccccc2[N+](=O)[O-])c(C)o1`, with -4.59%; and `S=C(NC1CCCCC1)NN1CCOCC1`, with -1.39%.

With `CCN(CC)S(=O)(=O)c1ccc(N2CCCC2)c(NS(=O)(=O)c2cccs2)c1`, the inhibition was -1.33%. On to `CSc1ccc(CNCCN2CCOCC2)cc1`, for which the inhibition is 67.6% (active). With `CCOC(=O)c1ccc(NC(=O)CSc2ncccn2)cc1`, the inhibition was 0.48%. Consider `OCCC1CN(Cc2ccc3nsnc3c2)CCN1C1CCCCC1` (stereo not drawn), for which the inhibition was 13.5%.

In the case of `Cc1cccc(NC(=S)N2CCCC(c3nc4ccccc4[nH]3)C2)c1` (stereo not drawn), the inhibition was 99.1% (active).

For `COc1ccc(CN2CCCC(CNC(=O)c3ccc(F)cc3)C2)cc1OC` (stereo not drawn), the inhibition was 14.8%. As for `CSc1ncnc2sc(C)c(C)c12`, the inhibition was -8.93%. Take `COc1cc(OC)c(C(=O)Nc2ccc(N(C)C)cc2)cc1OC`: the inhibition was 3.39%. In the case of `Cc1ccc(C)c(Cn2cnc3c(oc4ccccc43)c2=O)c1`, the inhibition is -7.39%.

Take `O=C(NCc1ccccc1Cl)C1CCCO1` (stereo not drawn): the inhibition is -3.01%. On to `CCN(CC)S(=O)(=O)c1cc([N+](=O)[O-])ccc1NNC(=O)Nc1ccccc1`, for which the inhibition was 31.2%. Under `COc1ccc(Br)cc1/C=N/Nc1ccc(Cl)c(C(=O)O)c1` stands -11.3%. For `COc1ccc(CN2CN(C(C)C)CSC2=S)cc1`, the inhibition is 96.4% (active). In the case of `C[n+]1ccccc1C1CCCC/C1=N\Nc1ccc([N+](=O)[O-])cc1[N+](=O)[O-]` (stereo not drawn), the inhibition is -1.09%. In the case of `COc1ccc(C(=O)CSc2nc(C)cc(C)n2)cc1[N+](=O)[O-]`, the inhibition is 16%. As to `CN(c1ccccc1)S(=O)(=O)c1ccc(Cl)c(C(=O)OCC(N)=O)c1`, the inhibition was -0.01%. Take `N#Cc1nc(COc2ccc(-c3ccccc3)cc2)oc1NCc1cccnc1`: the inhibition was 7.49%. Under `CC(=O)Nc1ccc(NC(=O)COc2ncnc3ccccc23)cc1` stands -2.61%; under `CCc1c(O)cc2n(c1=O)-c1ccccc1C2(C)C`, 51.1% (active); under `Cc1ccc(NC(=O)c2ccccn2)cc1S(=O)(=O)N1CCOCC1`, -1.09%. In the case of `CSc1cc(C)[nH]c(=O)n1`, the inhibition was -7.37%. On to `CCCC(c1nnnn1C(C)(C)C)N1CCN(Cc2ccccc2)CC1` (stereo not drawn), for which the inhibition is -6.34%. As to `O=C(O)c1ccc(NC(=O)C2CCCCC2)cc1`, the inhibition is -6.65%. Consider `Cc1cc(C)nc(SCC(=O)N(C)C)n1`, for which the inhibition is -4.86%. In the case of `CCC(=O)NC(=Nc1nc2ccccc2s1)NC(=O)CC`, the inhibition is 8.31%. For `O=C(Nn1cnc2ccccc2c1=O)c1ccc([N+](=O)[O-])cc1Cl`, the inhibition was -9.04%. As to `Cn1ncc2c(Nc3cccc4ccccc34)ncnc21`, the inhibition is -6.4%. Consider `COc1ccc(CNC(=O)CCCn2nc(C)c([N+](=O)[O-])c2C)cc1`, for which the inhibition was -8.33%. Take `CCN(CC)CC1(O)CCN(C(=O)c2ccc(Cl)c(Cl)c2)CC1`: the inhibition was 99.6% (active). Regarding `CCOC(=O)N1CCC(=NNC(N)=O)CC1`, the inhibition is -11.1%. With `Cc1[nH]c2c(C(=O)N3CCCC(CCC(=O)NCc4ccccc4F)C3)cccc2c1C` (stereo not drawn), the inhibition was 3.43%. For the molecule `CCOC(=O)c1c(NC(=O)CCl)sc(C(=O)N(CC)CC)c1C`, the inhibition was 100% (active).

Consider `COc1ccc(N2CCN(CCCNC(=O)C3CCN(S(=O)(=O)N4CCOCC4)CC3)CC2)cc1`, for which the inhibition was -4.04%.

Consider `Cc1[nH]n(-c2ccc([N+](=O)[O-])cc2)c(=O)c1C=NCCN1CCN(C(=O)c2ccccc2F)CC1`, for which the inhibition is -1.62%. For `COc1ccccc1NC(=O)c1ccc(C)s1`, the inhibition was 13.5%. For `COc1ccc(N2CCN(c3ccc([N+](=O)[O-])nc3)CC2)cc1`, the inhibition is -3.36%. In the case of `N#CC1(C#N)C(C(=O)C23CC4CC(CC(C4)C2)C3)C12CCOCC2` (stereo not drawn), the inhibition was 4.33%. With `O=C(CSc1nnc(C2CC2)n1Cc1ccccc1)Nc1cccnc1Cl`, the inhibition was 3.75%. Consider `COc1ccc2c(c1)CCC/C2=N\OC(=O)c1ccccc1F`, for which the inhibition is -7.06%.

With `COc1ccc(NC(=O)CN(Cc2ccccc2)S(C)(=O)=O)cc1OC`, the inhibition is -6.14%. Turning to `O=C(NC1CCN(Cc2ccccc2)CC1)c1ccccc1F`, the inhibition was 62.4% (active).

With `CCOC(=O)CCCN1CC(O)=C(c2nc3ccccc3s2)C1=N`, the inhibition is 17%.

Regarding `Cc1cc([N+](=O)[O-])nn1CC(=O)Nc1ccc(Cc2ccncc2)cc1`, the inhibition is -0.44%. Turning to `COc1ccccc1OCC(=O)OCn1c(SC)nnc(C)c1=O`, the inhibition is 58% (active). `Cn1c(N)cc(-c2ccc(F)cc2)c(C#N)c1=O`: the inhibition is 0.6%. For the molecule `O=C1NCC(=O)N(Cc2ccccc2)/C1=C/c1ccccc1`, the inhibition was -0.36%.

As a reminder, the inhibition is the change of the read-out against control, counted positive when it falls.
